HSF1 activator – increases HSF-1 driven luciferase reporter signal | NIH3T3-HGL HSF-1 luciferase reporter, MG132, 8 h; 100% = twice DMSO control signal | activation, % at 9 µM | 300,000 compounds, 1.7% hits | AID 504408;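 active = mean replicate activation of at least 50% with a set share of replicates each reaching 50%; inconclusive = only one of those two conditions met; inactive = mean below 50% and too few replicates reaching it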
pCIP destab – compounds decreasing mouse p/CIP protein stability; AID 1984; 290,000 compounds, 0.01% hits; F442A p/CIP-EGFP cells, EGFP fluorescence, 16 h; decrease of EGFP signal, % at 10 µM; Q05BA5;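 active = EGFP signal decrease of at least 30% at 10 µM or well 3 SD below plate mean, unless failing retest; inactive = the rest, including hits failing retest or dose response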
HSF1 inhib – HSF1 inhibition; NIH3T3-HGL HSE-luciferase, MG132-induced, luminescence 8 h; hits give low values; activity change, negative = inhibition, % at 7.5 µM (by protocol); 300,000 compounds, 0.77% hits; AID 2098;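 active = more than half of replicate wells show activity change below -50%, luminescence cut by over half; inconclusive = some wells, but at most half, below -50%; inactive = no replicate well below -50%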;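 note: luciferase reports HSF-1 transcriptional activity via heat shock element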
Hsp70 act – transcriptional activators of Hsp70 | HeLa Hsp70 promoter luciferase reporter, luminescence; scaled: vehicle 0, proteasome-inhibitor control 100% | activation, % at 10 µM | 200,000 compounds, 0.04% hits | AID 1203;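 active = activation above the mean across all tested compounds plus 3 SD, cutoff set per campaign, cut at about 5.5% in these data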
NALP1 inh – NALP1 inhibition. S. cerevisiae NALP1/ASC/caspase-1 growth, X-gal OD620, 72 h. inhibition, % at 10 µM. 280,000 compounds, 0.61% hits; in the data active = inhibition mostly above about 24%, no sharp cut-off; inactive = mostly below about 32%
HSP90 refold inh – HSP90 refolding inhibition in rabbit reticulocyte lysate; luciferase refolding luminescence, 3 h; inhibition, % at 5.6 µM; 290,000 compounds, 0.91% hits;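 active = inhibition above the screen-wide mean plus 3 SD, computed separately per campaign, cut at about 16% in these data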;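 note: inhibitors lower the luminescence because luciferase stays unfolded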
Hits are given with their value; - = inactive; ? = inconclusive; . = no result shown. Only some compounds are listed: those with a hit (about 3.8% of all), similar ones and a draw of the others.

SMILES	HSF1 activator	pCIP destab	HSF1 inhib	Hsp70 act	NALP1 inh	HSP90 refold inh
CCc1ccc(-c2nc(CN3CCCC(C(=O)NCCc4ccc(OC)c(OC)c4)C3)c(C)o2)cc1 (stereo not drawn)	-	-	-	-	-	-
O=[N+]([O-])c1ccc(-c2cnc(SCc3ccccc3Cl)[nH]2)cc1	56	-	-	-	-	-
Cc1nnc(N/N=C/c2ccc([N+](=O)[O-])cc2)n1N	-	-	-	-	-	-
O=C(/C=C\c1ccccc1OC(=O)c1ccccc1F)c1cc2ccccc2o1	166	-	-	-	-	-
O=C(Nc1ccc(Oc2ccccc2)cc1)C1CC1	-	-	-	-	-	-
C/C(Cl)=C/Cc1c(C)[nH]c2ccc(C)cc2c1=O	58.2	-	-	-	-	-
FC(F)(F)c1ccccc1NC(=S)N/N=C1\CC2CC=CC12 (stereo not drawn)	.	-	.	-	-	-
CC(=O)c1ccc(NC(=O)CN(C)CC(=O)Nc2cccc(F)c2)cc1	-	-	-	-	-	-
COc1ccccc1N1CCN(CCOc2c(OC)cccc2OC)CC1	-	-	-	-	28	-
Cc1nnc(-c2cnn(-c3ccccc3)c2N)n1Cc1ccncc1	-	-	-	-	-	-
COc1ccc(NC(=O)COC(=O)Cc2cccs2)cc1OC	-	.	-	.	.	.
Cc1ccc(/C=N/NC(=O)c2cc(C)oc2C)cc1	-	-	-	.	36	-
COCCN(Cc1cc2cc(C)ccc2n2nnnc12)C(=S)Nc1ccccc1C	-	-	-	-	24	-
Cn1ncc2c(O/N=C(\N)c3ccc(C(C)(C)C)cc3)ncnc21	-	-	-92	.	.	-
Cc1cc(S(=O)(=O)N2CCCC2)ccc1OCC(=O)NCc1ccccc1	-	-	-77	.	-	-
COc1ccc([N+](=O)[O-])cc1N(CC(O)CN1CCCCC1)S(=O)(=O)c1ccccc1 (stereo not drawn)	-	-	-	-	24.7	-
CC1Oc2ccccc2N(CC(=O)NC2CC2)C1=O (stereo not drawn)	-	-	-	.	-	-
COc1ccccc1CNc1nc(=S)[nH]c2cc(OC)c(OC)cc12	-	-	-	.	-	-
COC(=O)C1=C(C(=O)OC)[C@@H]2N(Cc3ccccc3)c3ccccc3[C@@]23C[C@@H](C(=O)OC)N(C(=O)c2ccc(Br)cc2)C3=N1	-	-	-68.3	.	-	-
O=C(C(=O)N1CCN(c2ccc(F)cc2)CC1)c1cn(CC(=O)N2CCOCC2)c2ccccc12	-	-	-	.	-	-
COc1cccc(N/C(SCc2ccccc2F)=C(/C#N)C(=O)NCc2cccs2)c1	63.4	-	-	-	-	-
CSc1ccccc1C(=O)Nc1ccc2c(c1)OCCO2	-	-	-	-	-	-
Cc1ccc2nc(-c3ccc(NC(=O)Cc4cccs4)cc3)[nH]c2c1	76	-	-	-	-	-
COc1cccc(C(=O)COC(=O)C(C)N2C(=O)C3C4C=CC(C4)C3C2=O)c1 (stereo not drawn)	57	-	-	-	-	-
O=C(c1ccc(F)cc1)c1ccc(N2CCCCC2)cc1	63.9	-	-	.	-	-
SMILES	HSF1 activator	pCIP destab	HSF1 inhib	Hsp70 act	NALP1 inh	HSP90 refold inh
CCCC(C)c1nnc(NC(=O)C2CCCO2)s1 (stereo not drawn)	-	-	-	-	32.7	-
COc1ccccc1CNC(=O)CNC(=O)c1sc2ccccc2c1Cl	-	-	-	.	-	-
Cc1c(-c2ccc(F)cc2)[n+](=O)c(-c2ccc(F)cc2)c(C)n1[O-]	-	-	-	-	42	-
CN(CCOc1ccccc1)C(=O)C1CCC(=O)N(CCc2ccc(Cl)cc2)C1 (stereo not drawn)	59.2	-	-	.	-	-
COc1ccc2c(COC(=O)c3n[nH]c4ccccc34)cc(=O)oc2c1	63	-	-	-	-	-
O=C(Nc1nnc(C2CC2)s1)c1n[nH]c(=O)c2ccccc12	-	-	-	.	-	-
COc1ccc(Nc2ncnc3c2c(C)c(C)n3CCCN(C)C)cc1	-	-	-54	.	-	-
Cc1ccc(NC(=O)CCn2c(=O)oc3ccccc32)cc1	-	-	-	-	-	-
Cc1cc(C(=O)COC(=O)CNC(=O)c2ccccc2)c(C)n1CC1CCCO1 (stereo not drawn)	-	-	-50.2	-	-	-
COc1ccc(N2CC(C(=O)OCC(=O)c3ccc(C)cc3)CC2=O)cc1 (stereo not drawn)	-	-	-	-	27	-
COc1ccc(C(=O)CC2(C(=O)O)CCCCC2)cc1	-	-	-	.	-	-
COc1cccc(-c2nn(C)c3sc(C(=O)N4CCOCC4)cc23)c1	-	-	-	-	-	27
Cc1ccc(OC(=O)c2ccc(C)c(C)c2)cn1	54.0	-	-	-	-	-
COCCn1c(C)cc(C(=O)COC(=O)c2ccc(-n3nc(C)cc3C)cc2)c1C	60.4	-	-	-	-	-
CC(C)(C)C1CCc2onc(C(=O)NC3CCCC3)c2C1 (stereo not drawn)	-	-	-	-	-	-
COc1cccc(NC(=S)N(CCCN2CCN(C)CC2)Cc2ccco2)c1	61	-	-	-	-	-
COC(=O)C1=C(C)Nc2c(c(=O)n(C)c(=O)n2C)C1c1cccc(O)c1 (stereo not drawn)	-	-	-57	.	-	-
COc1ccccc1NC(=O)Nc1ccnn1C1CCN(C(=O)c2cscn2)CC1	-	-	-	.	-	-
CC(=O)Nc1ccc(N=NN2CCOCC2)cc1	-	-	-	-	-	-
c1ccc(-c2nc3ccccc3[nH]2)nc1	-	-	-	-	-	-
O=C(c1cc(F)cc2c1OCOC2)N1CCN(c2ccc(F)cc2)CC1	-	-	-	.	-	-
CC1CN(C(=O)c2ccc(COc3ccc(C(C)C)cc3)o2)CC(C)O1 (stereo not drawn)	60	-	-	-	-	-
Cc1ccc(-c2nn(-c3ccccc3)cc2C=O)o1	-	-	-	-	-	-
COc1ccc(S(=O)(=O)N2CCN(C(=O)C3CCCCC3)CC2)cc1	-	-	-	.	-	-
COCCCN(C(=S)Nc1cc(Cl)cc(Cl)c1)C(C)c1ccncc1 (stereo not drawn)	-	-	-	-	68.5	-
SMILES	HSF1 activator	pCIP destab	HSF1 inhib	Hsp70 act	NALP1 inh	HSP90 refold inh
CC(C(=O)N1CCN=C1c1ccccc1)N1C(=O)c2ccccc2C1=O (stereo not drawn)	-	-	-	.	-	-
O=C(COc1ccccc1[N+](=O)[O-])N1CCN(c2ccccn2)CC1	-	.	-	.	.	.
O=C(Nc1ccc(Cl)cc1)c1ccc(OCC2CCCO2)cc1 (stereo not drawn)	-	-	-	-	35.0	-
CC(Sc1nnc2ccccn12)C(N)=O (stereo not drawn)	76	-	-	-	-	-
O=S(=O)(N1CCCCC1)N1CCN(c2ccc(F)cc2)CC1	-	-	-70.7	-	-	-
Cc1ccc(N(C(C)C(=O)NCc2ccncc2)S(C)(=O)=O)cc1C (stereo not drawn)	-	-	-	-	-	-
CCCc1c(C(=O)OCC)[nH]c2c1C(=O)CCC2	-	-	-	-	43.2	-

Screens: PubChem BioAssay, several laboratories
